From PubChem BioAssay (EPA / NIEHS)
The source made the active and inactive calls. How the source made its calls: active means hit-call score of the fitted dose curve at least 0.9, where 1 is the maximum; inactive means score below 0.9.

Read-out: Interleukin 2 (IL2), IL2 (gene 3558)
Assay: BSK_BT_xIL2: BioMAP Diversity Plus: BT Assay for Interleukin 2 (IL2) Biomarker Activity (AID 2284245)
Details: primary human B cells with PBMC
Procedure, shortened: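 Readout: supernatant IL-2 via Luminex xMAP after 24 h chemical dosing of a B cell/PBMC primary human co-culture. DMSO serves as negative control and baseline; increases in signal were fitted.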

SMILES	outcome	AC50
CCN(CC)C(=O)C(Cl)=C(C)OP(=O)(OC)OC	inactive	
Cc1ccc(OP(=O)(Oc2ccc(C)cc2C)Oc2ccc(C)cc2C)c(C)c1		12 µM (active)
N#CCCC(Br)(C#N)CBr (stereo unspecified)		11 µM (active)
CC(C)=CC1C(C(=O)OCc2cccc(Oc3ccccc3)c2)C1(C)C (stereo unspecified)		20 µM (active)
O=C(O)COc1cc(Cl)c(Cl)cc1Cl	inactive	
Cc1cc(Cl)ccc1N	inactive	
CCOP(=O)(OCC)OC(=CCl)c1ccc(Cl)cc1Cl		20 µM (active)
CCOC(=O)CCN(SN(C)C(=O)Oc1cccc2c1OC(C)(C)C2)C(C)C		36.3 µM (active)
CC(C)N(C(=O)CCl)c1ccccc1		11.8 µM (active)
Cc1ccccc1OP(=O)(Oc1ccccc1)Oc1ccccc1	inactive	

Read-out: Basic fibroblast growth factor (bFGF), FGF2 (gene 2247)
Assay: BSK_MyoF_bFGF: BioMAP Diversity Plus: MyoF Assay for Basic fibroblast growth factor (bFGF) Biomarker Activity (AID 2284246)
Details: primary human lung fibroblasts
Procedure, shortened: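 Primary human lung fibroblast culture, 24 h compound exposure; ELISA read-out of bFGF. Positive-direction fit vs DMSO baseline. Cytotoxicity: SRB stain (0.1% SRB, 10% TCA fixation, 560 nm) in parallel wells.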

SMILES	outcome	AC50
Oc1cccc(-c2ccccc2)c1	inactive	
NC(=O)CCl	inactive	
CCOP(=O)(OCC)SCCSCC	inactive	
CCOC(=O)CC(=O)CCl	inactive	
CCN(CC)C(=O)C(Cl)=C(C)OP(=O)(OC)OC	inactive	
Cc1ccc(OP(=O)(Oc2ccc(C)cc2C)Oc2ccc(C)cc2C)c(C)c1	inactive	
N#CCCC(Br)(C#N)CBr (stereo unspecified)		25 µM (active)
CC(C)=CC1C(C(=O)OCc2cccc(Oc3ccccc3)c2)C1(C)C (stereo unspecified)	inactive	
O=S(=O)(c1ccc(Cl)cc1)c1cc(Cl)c(Cl)cc1Cl	inactive	
O=C(O)COc1cc(Cl)c(Cl)cc1Cl	inactive	
O=[N+]([O-])c1ccc(Nc2ccccc2)cc1	inactive	
Cc1cc(Cl)ccc1N	inactive	
CCC(C)(C#N)N=NC(C)(C#N)CC (stereo unspecified)	inactive	
Cc1ccc2nc3sc(=O)sc3nc2c1	inactive	
O=c1oc2ccccc2c(O)c1C(CC(O)c1ccc(-c2ccc(Br)cc2)cc1)c1ccccc1 (stereo unspecified)		11.5 µM (active)
O=S(=O)(C(Cl)(Cl)Cl)C(Cl)(Cl)Cl		3.71 µM (active)
CCOP(=O)(OCC)OC(=CCl)c1ccc(Cl)cc1Cl	inactive	
Oc1ccc(Cc2ccc(O)cc2)cc1	inactive	
CC(C=O)Cc1ccc2c(c1)OCO2 (stereo unspecified)	inactive	
CCOC(=O)CCN(SN(C)C(=O)Oc1cccc2c1OC(C)(C)C2)C(C)C	inactive	
O=C(CCl)NCO	inactive	
CC(C)N(C(=O)CCl)c1ccccc1		4 µM (active)
Cc1ccccc1OP(=O)(Oc1ccccc1)Oc1ccccc1	inactive	
Oc1c(Br)cc(Br)cc1Br	inactive	
COCC(=O)N(c1c(C)cccc1C)[C@H](C)C(=O)OC	inactive	
Cc1cc(Cl)ccc1OC(C)C(=O)O (stereo unspecified)	inactive	
